According to the supplement of paper PMC10121225:
Structures can show the parent of a compound that is named as a salt.

These molecules were tested on hN + hpA co-culture (H1 iNGN2 human neurons + human primary astrocytes) (assay: presynaptic density (SYNAPSIN1 puncta per MAP2 neurite area), Z-score vs DMSO controls; higher = more presynaptic puncta (synapse-promoting)). Details: 3 µM; 72 h.
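Also: immunostained co-cultures imaged by high-content microscopy, Z-score per plate against mean and SD of 0.1% DMSO wells, compounds added on differentiation day 18, analysed day 21.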

| SMILES | presynaptic density (Z-score) |
| --- | --- |
| Cc1c(C(=O)Nc2ccc(N3C[C@@H](C)O[C@@H](C)C3)nc2)cccc1-c1ccc(OC(F)(F)F)cc1 [LDE225 (NVP-LDE225,Erismodegib)] | 0.612 |
| O=C(C[S+]([O-])Cc1ccco1)NC/C=C\COc1cc(CN2CCCCC2)ccn1 (stereo not drawn) [Lafutidine] | -0.624 |
| N#Cc1c(O)c2c(-c3ccc(-c4ccccc4O)cc3)csc2[nH]c1=O | -1.26 |
| CC(C)(C)c1cc(C(C)(C)C)c(NC(=O)c2c[nH]c3ccccc3c2=O)cc1O [Ivacaftor (VX-770)] | 0.324 |
| C=CCc1cccc(C=NNC(=O)CN2CCN(Cc3ccccc3)CC2)c1O | -1.87 |
| C=C1C(=O)OC2C=C(C)CCC=C(C)CCC12 (stereo not drawn) | 0.309 |
| OCCOc1ccc(/C(=C(/CCCl)c2ccccc2)c2ccccc2)cc1 [Ospemifene] | -0.588 |
| COc1cccc(C=NCCN=Cc2cccc(OC)c2[O-])c1[O-].[Cl-].[Mn+3] | -0.63 |
| CCCCOc1ccc(C(=O)Nc2ccc(F)cc2F)cc1 | 0.219 |
| NC(=O)c1ncn([C@@H]2O[C@H](CO)[C@@H](O)[C@H]2O)c1N | 0.26 |
| COc1cc2/c(=N/c3ccc(Br)cc3F)nc[nH]c2cc1OCC1CCN(C)CC1 [Vandetanib (ZD 6474)] | 0.993 |
| OCCn1cc(-c2cnc3nnn(Cc4ccc5ncccc5c4)c3n2)cn1 | -0.173 |
| COc1ccccc1OCCNCC(O)COc1cccc2[nH]c3ccccc3c12 (stereo not drawn) | -1.2 |
| O=S(=O)(NCCNCC=Cc1ccc(Br)cc1)c1cccc2cnccc12 | -0.0684 |
| CCc1cccc2c3c([nH]c12)C(CC)(CC(=O)O)OCC3 (stereo not drawn) [Etodolac] | -1.87 |
| Cc1[nH]c2ccccc2c1CCNCc1ccc(/C=C/C(=O)NO)cc1 [Panobinostat (LBH589)] | 4.81 |
| CCc1c(C(=O)NCCc2ccc(N3CCCCC3)cc2)[nH]c2ccc(Cl)cc12 | -0.684 |
| CCN(CC)CC(=O)Nc1c(C)cccc1C | 0.846 |
| O=C(c1ccc(F)cc1)N1CCCC(c2nc(-c3ccc(F)cc3)no2)C1 (stereo not drawn) | -0.851 |

| SMILES | presynaptic density (Z-score) |
| --- | --- |
| Cc1nc(C(=O)NCC(=O)O)c(O)c2ccc(Oc3ccccc3)cc12 | 0.792 |
| O=C(O)c1ccc(Nc2ncc3c(n2)-c2ccc(Cl)cc2C(c2c(F)cccc2F)=NC3)cc1 | -0.286 |
| COc1ccc(CC(C)NCC(O)c2ccc(O)c(NC=O)c2)cc1 (stereo not drawn) | 0.254 |
| O=c1cc(-c2cccc3c2Sc2ccccc2S3)oc(N2CCOCC2)c1 | -0.963 |
| CCCCc1nc(Cl)c(CO)n1Cc1ccc(-c2ccccc2-c2nnn[nH]2)cc1 [Losartan Potassium (DuP 753)] | 0.806 |
| CNC(=O)c1ccccc1Nc1nc(Nc2ccc(N3CCOCC3)cc2OC)ncc1Cl | 0.092 |
| CC(C)c1onc(-c2c(Cl)cccc2Cl)c1COc1ccc(/C=C/c2cccc(C(=O)O)c2)c(Cl)c1 | -0.576 |
| C=CC(=O)N1CCC[C@@H](n2nc(-c3ccc(Oc4ccccc4)cc3)c3c(N)ncnc32)C1 | -0.341 |
| O=C(Nc1nc2cccc(-c3ccc(CN4CCS(=O)(=O)CC4)cc3)n2n1)C1CC1 [Filgotinib (GLPG0634)] | -0.645 |
| CN(C)CCOc1ccc(/C(=C(/CCCl)c2ccccc2)c2ccccc2)cc1 | -0.866 |
| COc1ccccc1Oc1c(NS(=O)(=O)c2ccc(C(C)(C)C)cc2)nc(-c2ncccn2)nc1OCCO [Bosentan Hydrate] | 0.531 |
| COC1CCN(C(=O)c2cc(Cc3n[nH]c(=O)c4ccccc34)ccc2F)CC1 | 0.144 |
| NS(=O)(=O)C#Cc1ccccc1 [2-Phenylethynesulfonamide] | 0.148 |
| CC[C@H](C)C(=O)O[C@H]1C[C@@H](C)C=C2C=C[C@H](C)[C@H](CC[C@@H]3C[C@@H](O)CC(=O)O3)[C@H]21 | 1.56 |
| C#CCN[C@@H]1CCc2ccccc21 [Rasagiline Mesylate] | 0.0894 |
| Cc1cccc(CC(=O)N2CCc3c2ccc(-c2cn(C)c4ncnc(N)c24)c3F)n1 | -0.752 |
| CNC(=O)c1ccc2cc([C@@]3(O)CCn4cncc43)ccc2c1 [TAK-700 (Orteronel)] | 0.215 |
| C[C@]12C=CC(=O)N[C@@H]1CC[C@@H]1[C@@H]2CC[C@]2(C)[C@@H](C(=O)Nc3cc(C(F)(F)F)ccc3C(F)(F)F)CC[C@@H]12 [Dutasteride] | -1.23 |
| COc1ccc2c(c1)c(CC(=O)N1CCOCC1)c(C)n2C(=O)c1ccc(Cl)cc1 | -0.448 |
